# Test results from PubChem BioAssay (NCATS).
# Records with an inconclusive call do not appear. Where a call stands in place of a potency, no number is given. Activity calls are given as the source filed them. Unless noted, calls come from the whole dose curve; as a rule, active = well fitted curve in the direction sought with a large enough effect; inconclusive = small, poorly fitted or top-dose-only effect, or another doubt; inactive = no such curve, though single readings can be large; an effect the other way counts as inactive or inconclusive.
# How the values were obtained:
# [1] = molecular target: Lysosomal acid glucosylceramidase (Homo sapiens) (UniProt P04062); assay: Glucocerebrosidase-p2 (AID 348; in the data active = potency below about 10 µM; note: potency is the fitted concentration of half-maximal effect); conditions: purified GBA, blue fluorogenic substrate, 40 min
# Outline: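 Normal human glucocerebrosidase (0.2 nM) with blue fluorogenic substrate (80 uM final) in citrate/phosphate pH 5.9 with 10mM sodium taurocholate, 0.01% tween-20; 40 min RT, NaOH/glycine stop; fluorescence Ex 365/Em 440; AC50 from a titration from 0.6 nM upwards.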
# [2] = AP1 Signaling Pathway (AID 357; active = well fitted curve in either direction with a large enough effect, not every such curve was filed as active;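 note: ME-180 reporter cells stimulated with EGF at its EC50 level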)
# Outline: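 In this screen, ME-180 cells in Opti-MEM with 0.5% dialyzed FBS received EC50 EGF and compound titrations for 5 h. AP-1 reporter beta-lactamase was detected via CCF4 ratio, giving AC50 for positive and negative modulators.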
# [3] = molecular target: Cytochrome P450 1A2 (Homo sapiens) (UniProt P05177); assay: p450-cyp1a2 (AID 410; calls by dose curve; note: potency is the fitted concentration of half-maximal effect)
# Outline: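 Read-out is luminescence from luciferin produced by CYP1A2 demethylation of Luciferin-ME (100uM, at Km). Detection reagent stopped the 60 min NADPH-dependent reaction; signals were normalized to 57 uM furafylline.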
# [4] = Stat Signaling Pathway (AID 446; active = well fitted curve in either direction with a large enough effect, not every such curve was filed as active;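 note: ME-180 cervical cancer cells given 40 pM IL-6 alongside compound; SIE-controlled beta-lactamase reporter measured as 460/530 nm FRET emission ratio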)
# Outline: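 Overnight-plated ME-180 cells bearing a STAT Inducible Element beta-lactamase reporter; 5 h co-exposure to compound and 40 pM IL-6; values normalized to 300 pM IL-6 and 125 nM JAK inhibitor controls.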
# [5] = molecular target: Glucocorticoid receptor (Homo sapiens) (UniProt P04150); assay: GR-EFC Redistribution (AID 451; calls by dose curve; note: potency is the fitted concentration of half-maximal effect); conditions: CHO-K1 GR-EFC translocation, beta-gal luminescence, 2 h
# Outline: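 Translocation of GR-ED fusion to nuclear EA restores b-gal, read by luminescence after 1 h room-temperature detection. Engineered CHO-K1 biosensor cells, 1,000/well, exposed 2 h at 37 C to titrations up to 46 uM final.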
# [6] = molecular target: Mitogen-activated protein kinase 10 (Mus musculus) (UniProt Q61831); assay: JNK3 AlphaScreen Assay (AID 530; active = well fitted curve in either direction with a large enough effect, not every such curve was filed as active;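 note: kinase came from lysate of stimulated human HepG2 cells; signal reports phosphorylation of biotinylated GST-cJun 1-79 at Ser73 with 10 µM ATP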)
# Outline: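 Kinase buffer: 20 mM Tris-HCl pH 7.6, 10 mM MgCl2, 1 mM DTT, 0.1 mM Na3VO4, 0.01% Tween-20; ATP 10 uM. Substrate biotin-GST-cJun(1-79), enzyme from activated HepG2 lysates. Detection by Ser73 phospho-antibody AlphaScreen.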
# [7] = molecular target: Cytochrome P450 3A4 (Homo sapiens) (UniProt P08684); assay: qHTS Assay for Activators of Cytochrome P450 3A4 (AID 885); note: nearly all actives have a fitted effect of over 65% in size
# Outline: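 Using 20nM recombinant human CYP3A4 in potassium phosphate (200mM), substrate Luciferin-PPXE at 25uM, luminescent luciferin detection followed a 60-min RT NADPH reaction; data scaled to 57 uM ketoconazole.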
# [8] = molecular target: Cytochrome P450 2D6 (Homo sapiens) (UniProt P10635); assay: qHTS Assay for Inhibitors and Substrates of Cytochrome P450 2D6 (AID 891); note: potency is the fitted concentration of half-maximal effect; nearly all actives have a fitted effect of over 60% in size
# Outline: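 Luminescent read-out of luciferin formed by 5 nM human CYP2D6 demethylating 30 uM Luciferin-ME EGE (Km level) over 60 min at room temperature after NADPH regeneration addition. Data normalized to full inhibition by 1.43 uM quinidine.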
# [9] = qHTS Assay for Lipid Storage Modulators (AID 1519; calls by dose curve); conditions: Drosophila S3 cells, BODIPY lipid droplet/cell ratio, laser cytometry, cells loaded with oleic acid; for activity change, negative = inhibition: at 57.5 µM (top of the series)
# Outline: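 Cells seeded at 5,000 per well were treated with compounds over a concentration series and loaded with oleic acid (400 uM, as added). Lipid droplet fluorescence (488 nm excitation, 500-530 nm channel) was read by laser-scanning cytometry and normalized to 20 uM Triacsin C.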
# [10] = Counterscreen qHTS for small molecule stabilizers of the endoplasmic reticulum resident proteome: GLuc-NoTag assay (AID 1508627);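 note: SH-SY5Y cells given compound then 100 nM thapsigargin to empty ER calcium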
# Outline: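 Counterscreen line: SH-SY5Y-GLuc-NoTag cells, treated with compound 19 hr before a 4 hr, 100 nM thapsigargin calcium depletion. Secreted Gaussia luciferase in the medium was measured by luminescence after coelenterazine was added (0.07x final), with cells unlysed.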
# [11] = molecular target: 3',5'-cyclic-AMP phosphodiesterase 4B (Homo sapiens) (UniProt Q07343); assay: qHTS Assay for Inhibitors of PDE-IV (AID 607; active = well fitted activation curve with a large enough effect in the main read-out, with a control signal flat, not every such curve was filed as active)
# Outline: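 Live HEK293 cells with a modified cyclic nucleotide-gated (CNG) channel report intracellular cAMP via membrane-potential dye fluorescence (ex 535/em 590 nm). Endogenous PDE-IV was targeted. Compounds were tested at up to 22.9 uM final; RO 20-1724 100 uM served as control.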
# [12] = Cell Viability qHTS for small molecule stabilizers of the endoplasmic reticulum resident proteome (AID 1508629); conditions: cell viability counter-screen, 100 nM thapsigargin for final 4 h;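 note: human SH-SY5Y neuroblastoma cells carrying the GLuc-SERCaMP reporter; compound exposure about 46 h in total before the viability read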
# [13] = Primary qHTS for small molecule stabilizers of the endoplasmic reticulum resident proteome: Secreted ER Calcium Modulated Protein (SERCaMP) assay (AID 1508630)
# Outline: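 The SH-SY5Y reporter protocol was run at 3 concentrations up to 38.3 uM (primary) or 11 concentrations (follow-up): 16 h compound, 100 nM thapsigargin for 4 h, then extracellular luciferase luminescence.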
# [14] = molecular target: Calcium and integrin-binding protein 1 (Homo sapiens) (UniProt Q99828); assay: Primary qHTS for Identification of Calcium Integrin Binding Protein 1 (CIB1) Competitor (AID 1508620);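 note: GST tagged CIB1 binding a fluorescein labelled alphaIIb integrin peptide tracer; top concentration of the series differs between compounds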
# Outline: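 CIB1-GST (1 uM final) and compound incubated 15 min at room temperature before adding FITC-alphaIIb peptide tracer (100 nM final). Competition for binding read by fluorescence polarization (ex 480, em 540) after another 15 min at room temperature.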
# [15] = Confirmatory qHTS for small molecule stabilizers of the endoplasmic reticulum resident proteome: Secreted ER Calcium Modulated Protein (SERCaMP) assay (AID 1508628); note: nearly all actives have a fitted effect of over 40% in size
# Outline: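 GLuc-SERCaMP-expressing SH-SY5Y cells, pretreated 16 h with compound, are challenged with thapsigargin to empty ER calcium stores; after 4 h, coelenterazine is added directly to the medium and luminescence is imaged.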
# [16] = measured here: cell count channel max response
# [17] = measured here: lipid channel max response
# Chain of Glucocorticoid receptor (Homo sapiens) (P04150 whole entry, looked up, the tested form may be a part): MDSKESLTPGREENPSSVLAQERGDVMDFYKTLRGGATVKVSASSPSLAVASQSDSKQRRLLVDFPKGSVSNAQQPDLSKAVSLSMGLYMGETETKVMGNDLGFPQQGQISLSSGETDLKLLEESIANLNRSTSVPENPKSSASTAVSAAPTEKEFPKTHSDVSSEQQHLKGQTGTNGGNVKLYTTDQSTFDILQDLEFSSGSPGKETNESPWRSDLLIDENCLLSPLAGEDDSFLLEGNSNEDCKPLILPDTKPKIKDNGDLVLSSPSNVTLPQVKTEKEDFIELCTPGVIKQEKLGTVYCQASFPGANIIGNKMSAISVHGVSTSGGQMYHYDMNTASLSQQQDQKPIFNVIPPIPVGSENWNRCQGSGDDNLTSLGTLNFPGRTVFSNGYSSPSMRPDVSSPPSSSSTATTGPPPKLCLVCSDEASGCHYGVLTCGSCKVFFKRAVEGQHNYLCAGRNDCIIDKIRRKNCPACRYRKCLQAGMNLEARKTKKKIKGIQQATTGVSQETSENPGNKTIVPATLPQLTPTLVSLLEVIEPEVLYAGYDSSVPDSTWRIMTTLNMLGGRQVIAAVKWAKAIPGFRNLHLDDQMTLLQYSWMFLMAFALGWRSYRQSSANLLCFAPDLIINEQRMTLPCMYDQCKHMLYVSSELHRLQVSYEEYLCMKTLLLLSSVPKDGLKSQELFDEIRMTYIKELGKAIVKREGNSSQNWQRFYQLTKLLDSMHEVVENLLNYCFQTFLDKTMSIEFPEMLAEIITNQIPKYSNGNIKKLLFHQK
# Chain of Cytochrome P450 1A2 (Homo sapiens) (P05177 whole entry, looked up): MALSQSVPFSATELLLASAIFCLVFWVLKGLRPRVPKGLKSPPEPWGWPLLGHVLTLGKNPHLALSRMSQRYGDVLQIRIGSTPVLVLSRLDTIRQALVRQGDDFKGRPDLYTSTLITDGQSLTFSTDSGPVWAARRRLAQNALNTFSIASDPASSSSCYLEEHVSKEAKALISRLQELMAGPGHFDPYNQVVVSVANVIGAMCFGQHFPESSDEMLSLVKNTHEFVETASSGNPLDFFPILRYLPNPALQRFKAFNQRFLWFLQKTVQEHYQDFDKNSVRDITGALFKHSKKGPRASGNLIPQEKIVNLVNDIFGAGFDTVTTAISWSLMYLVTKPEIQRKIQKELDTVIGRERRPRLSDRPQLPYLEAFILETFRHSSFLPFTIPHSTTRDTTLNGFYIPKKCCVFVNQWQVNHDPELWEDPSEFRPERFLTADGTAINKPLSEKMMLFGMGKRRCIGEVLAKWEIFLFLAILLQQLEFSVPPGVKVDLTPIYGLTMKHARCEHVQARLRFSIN
# Chain of Calcium and integrin-binding protein 1 (Homo sapiens) (Q99828 whole entry, looked up): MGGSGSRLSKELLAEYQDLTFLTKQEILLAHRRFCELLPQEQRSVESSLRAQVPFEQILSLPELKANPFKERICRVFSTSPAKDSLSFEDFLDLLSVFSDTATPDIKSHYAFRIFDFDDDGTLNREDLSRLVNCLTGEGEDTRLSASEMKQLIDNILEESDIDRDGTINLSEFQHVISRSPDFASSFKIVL
# Chain of Lysosomal acid glucosylceramidase (Homo sapiens) (P04062 whole entry, looked up): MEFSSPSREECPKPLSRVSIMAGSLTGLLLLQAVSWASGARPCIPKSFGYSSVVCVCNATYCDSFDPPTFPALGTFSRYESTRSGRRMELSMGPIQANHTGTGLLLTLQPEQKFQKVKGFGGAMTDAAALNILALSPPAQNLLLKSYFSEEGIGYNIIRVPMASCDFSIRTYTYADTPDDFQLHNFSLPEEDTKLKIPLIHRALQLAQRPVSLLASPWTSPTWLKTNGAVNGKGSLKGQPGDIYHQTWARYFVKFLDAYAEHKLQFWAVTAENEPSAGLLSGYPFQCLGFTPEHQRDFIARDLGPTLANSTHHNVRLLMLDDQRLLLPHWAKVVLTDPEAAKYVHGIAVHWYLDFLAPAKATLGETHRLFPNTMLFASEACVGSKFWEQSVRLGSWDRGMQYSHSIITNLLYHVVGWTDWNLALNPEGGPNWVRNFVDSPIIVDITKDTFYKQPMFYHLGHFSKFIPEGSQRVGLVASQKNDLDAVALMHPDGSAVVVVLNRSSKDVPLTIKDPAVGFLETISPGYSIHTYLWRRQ
# Chain of 3',5'-cyclic-AMP phosphodiesterase 4B (Homo sapiens) (Q07343 whole entry, looked up): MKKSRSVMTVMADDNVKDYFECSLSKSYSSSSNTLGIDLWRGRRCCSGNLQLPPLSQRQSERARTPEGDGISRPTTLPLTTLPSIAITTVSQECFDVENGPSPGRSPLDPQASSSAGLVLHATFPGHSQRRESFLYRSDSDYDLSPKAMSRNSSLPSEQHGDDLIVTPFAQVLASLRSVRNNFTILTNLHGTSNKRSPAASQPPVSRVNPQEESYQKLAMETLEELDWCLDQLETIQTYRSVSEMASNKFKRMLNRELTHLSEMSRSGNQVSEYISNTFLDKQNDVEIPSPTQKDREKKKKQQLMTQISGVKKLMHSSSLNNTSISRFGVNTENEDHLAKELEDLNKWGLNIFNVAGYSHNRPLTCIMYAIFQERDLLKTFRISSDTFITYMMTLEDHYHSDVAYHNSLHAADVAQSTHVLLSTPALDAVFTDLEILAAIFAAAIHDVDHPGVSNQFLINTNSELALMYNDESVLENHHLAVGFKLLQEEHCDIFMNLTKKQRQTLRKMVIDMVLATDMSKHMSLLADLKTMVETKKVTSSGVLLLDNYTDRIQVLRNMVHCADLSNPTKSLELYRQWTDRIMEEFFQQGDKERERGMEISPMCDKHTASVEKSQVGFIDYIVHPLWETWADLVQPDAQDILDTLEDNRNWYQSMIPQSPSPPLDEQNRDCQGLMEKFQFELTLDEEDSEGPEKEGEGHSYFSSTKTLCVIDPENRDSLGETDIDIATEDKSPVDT
# Chain of Cytochrome P450 2D6 (Homo sapiens) (P10635 whole entry, looked up): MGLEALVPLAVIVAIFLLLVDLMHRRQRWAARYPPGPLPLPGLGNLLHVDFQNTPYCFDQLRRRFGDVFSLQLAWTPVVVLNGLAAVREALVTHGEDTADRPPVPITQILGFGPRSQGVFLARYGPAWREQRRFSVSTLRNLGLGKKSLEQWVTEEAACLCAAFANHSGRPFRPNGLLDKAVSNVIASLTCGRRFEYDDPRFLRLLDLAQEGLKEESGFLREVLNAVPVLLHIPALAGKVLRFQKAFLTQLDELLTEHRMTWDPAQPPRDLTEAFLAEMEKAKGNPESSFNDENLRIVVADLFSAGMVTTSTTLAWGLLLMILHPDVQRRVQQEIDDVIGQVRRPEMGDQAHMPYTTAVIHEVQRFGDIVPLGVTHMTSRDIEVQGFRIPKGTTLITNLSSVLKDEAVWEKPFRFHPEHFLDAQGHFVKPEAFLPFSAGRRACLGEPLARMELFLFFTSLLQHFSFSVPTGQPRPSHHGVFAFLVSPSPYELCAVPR
# Chain of Cytochrome P450 3A4 (Homo sapiens) (P08684 whole entry, looked up): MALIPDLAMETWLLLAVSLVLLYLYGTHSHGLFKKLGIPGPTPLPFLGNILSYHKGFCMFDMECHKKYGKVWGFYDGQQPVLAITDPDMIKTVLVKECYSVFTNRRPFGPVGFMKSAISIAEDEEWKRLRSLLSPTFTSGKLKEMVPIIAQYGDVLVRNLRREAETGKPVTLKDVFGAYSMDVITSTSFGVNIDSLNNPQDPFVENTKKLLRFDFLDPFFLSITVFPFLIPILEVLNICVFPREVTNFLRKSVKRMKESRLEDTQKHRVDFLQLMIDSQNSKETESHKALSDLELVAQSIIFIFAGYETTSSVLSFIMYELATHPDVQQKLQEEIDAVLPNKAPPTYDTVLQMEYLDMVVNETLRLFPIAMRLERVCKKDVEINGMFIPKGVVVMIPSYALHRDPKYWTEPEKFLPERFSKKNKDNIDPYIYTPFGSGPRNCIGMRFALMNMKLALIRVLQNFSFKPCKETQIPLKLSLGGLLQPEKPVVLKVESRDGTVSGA
smiles,measurement,setting,value
c1ccc(N2CCC3(CCNCC3)CC2)nc1,Potency,[1],> 11.4 µM (inactive)
same,outcome,[2],inactive
same,Potency,[3],inactive
same,outcome,[4],inactive
same,Potency,[5],> 46 µM (inactive)
same,outcome,[6],inactive
same,Potency,[7],inactive
same,Potency,[8],1.26 µM (active)
same,"activity change, negative = inhibition",[9],6.81% (inactive)
same,max response,[9]; [16],19.9%
same,max response,[9]; [17],29.9%
same,outcome,[10],inactive
c1ccc(N2CCCC3(CCNCC3)C2)cc1,Potency,[1],> 11.4 µM (inactive)
same,outcome,[2],inactive
same,Potency,[3],inactive
same,outcome,[4],inactive
same,Potency,[5],> 46 µM (inactive)
same,outcome,[6],inactive
same,Potency,[11],inactive
same,Potency,[7],inactive
same,Potency,[8],7.94 µM (active)
same,"activity change, negative = inhibition",[9],4.45% (inactive)
same,max response,[9]; [16],4.47%
same,max response,[9]; [17],14.8%
same,outcome,[10],inactive
same,max response,[12],-4.75% (inactive)
CC(=O)O[C@@H]1C[C@@]2(C)C(c3ccoc3)C[C@H]3O[C@]32[C@]2(C)C(=O)C(O)=C3C(C)(C)C(=O)C=C[C@]3(C)C12 (stereo not given in full),outcome,[13],inactive
CCOc1ccc(CCNC(=O)c2cc3ccccc3n2CCN2CCOCC2)cc1OCC,outcome,[14],inactive
Cc1[nH]c2ccccc2c1P(=S)(c1ccccc1)c1ccccc1,outcome,[14],inactive
CC1=C(C(=O)Nc2nccs2)C(c2ccccc2Br)N=C(Nc2nc3ccccc3o2)N1 (stereo not given),outcome,[14],inactive
Cc1c(P(=S)(c2ccccc2)c2ccccc2)[n+]2ccccc2n1C,outcome,[14],inactive
COc1ccc(NC(=O)N2CCCC3(CCN(C(=O)Oc4ccccc4)CC3)C2)cc1,Potency,[1],> 11.4 µM (inactive)
same,outcome,[2],inactive
same,Potency,[3],12.6 µM (active)
same,outcome,[4],inactive
same,Potency,[5],> 46 µM (inactive)
same,outcome,[6],inactive
same,Potency,[11],inactive
same,outcome,[10],inactive
same,Potency,[15],inactive
